Shown is part of a subset that was picked to be rich in hits.
DT40 TDP1 CPT – growth inhibition of DT40 Tdp1-/-;hTDP1 cells with camptothecin (screen for TDP1 inhibitors). chicken DT40 Tdp1-/-;hTDP1 cells + 20 nM CPT, ATP luminescence, 48 h. Potency, µM (doses to about 46.2 µM), actives largely listed as inhibitors. actives 12% (n = 420,000); note: nearly all actives have a fitted effect of over 55% in size
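Chicken DT40 Tdp1-/- cells stably complemented with human TDP1 were seeded at 400 cells/well in medium containing 20 nM camptothecin, exposed to pin-transferred compounds, and grown at 37 °C for at least 48 hr. Viability was read as ATP luminescence.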
HT1080 IDH1KD tx – HT-1080 IDH1 knockdown cell toxicity (counter line); HT-1080 IDH1 knockdown viability, ATP luminescence, 48 h; Potency, µM (doses to about 46.1 µM), usual class: cytotoxic; actives 2% (n = 360,000)
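Using the IDH1-knockdown HT-1080 line run in the same batch and compound series as the NT line, viability after 48 h at 37 °C was determined by CellTiter-Glo luminescence and expressed as % activity.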
HT1080NT lethal – kills 2HG-producing HT-1080-NT fibrosarcoma cells; HT-1080-NT fibrosarcoma viability, CellTiter-Glo ATP luminescence, 48 h; Potency, µM (series often up to 46.1 µM), most hits filed as cytotoxic; actives 1.6% (n = 360,000);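 note: NT is the 2HG producing partner of a matched IDH1 knockdown line; nearly all actives have a fitted effect of over 55% in size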
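A 48-hour cytotoxicity screen used HT-1080-NT cells plated 2 hours before compound delivery. ATP-based CellTiter-Glo luminescence measured viability, normalized to DMSO and no-cell controls.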
TDP1 cell noCPT – qHTS for Inhibitors of human tyrosyl-DNA phosphodiesterase 1 (TDP1): qHTS in cells in absence of CPT. AID 686978, 2013. Potency, µM (titrated, usually from 46.2 µM), actives largely listed as inhibitors. DT40 Tdp1-/- hTDP1 cells, no CPT, ATP luminescence, 48 h. actives 15% (n = 420,000); note: nearly all actives have a fitted effect of over 55% in size
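DT40 Tdp1-/-;hTDP1 cells, no CPT (DMSO vehicle only), 400 cells/well; compounds pin-transferred; ≥48 hr, 37 °C; CellTiter-Glo 30 min RT dark, luminescence read.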
IL1B secr inh – inhibitors of inflammasome signaling (IL-1 beta secretion). THP-1 LPS/ATP IL-1B secretion, AlphaLISA, 16 h; hits give low values. activity change, % at 57.5 µM. actives 4.7% (n = 360,000). AID 743279; in the data active = activity change below about -50%; inconclusive = mostly about -30% to -49%
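THP-1 cells pretreated 1 hr with compounds (up to 57.5 uM final), then stimulated with LPS (250 ng/mL final) plus ATP (1.25 mM final); secreted IL-1B measured by AlphaLISA after 16 hr, decreased signal indicating inhibition.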
12-LOX inh – inhibitors of human 12S-lipoxygenase ALOX12. P18054. AID 1671190. purified 12hLO, xylenol orange hydroperoxide absorbance. actives 1.1% (n = 580,000). Potency, µM (top dose mostly 108 µM), most hits filed as inhibitors
Target sequence (P18054 whole entry, looked up): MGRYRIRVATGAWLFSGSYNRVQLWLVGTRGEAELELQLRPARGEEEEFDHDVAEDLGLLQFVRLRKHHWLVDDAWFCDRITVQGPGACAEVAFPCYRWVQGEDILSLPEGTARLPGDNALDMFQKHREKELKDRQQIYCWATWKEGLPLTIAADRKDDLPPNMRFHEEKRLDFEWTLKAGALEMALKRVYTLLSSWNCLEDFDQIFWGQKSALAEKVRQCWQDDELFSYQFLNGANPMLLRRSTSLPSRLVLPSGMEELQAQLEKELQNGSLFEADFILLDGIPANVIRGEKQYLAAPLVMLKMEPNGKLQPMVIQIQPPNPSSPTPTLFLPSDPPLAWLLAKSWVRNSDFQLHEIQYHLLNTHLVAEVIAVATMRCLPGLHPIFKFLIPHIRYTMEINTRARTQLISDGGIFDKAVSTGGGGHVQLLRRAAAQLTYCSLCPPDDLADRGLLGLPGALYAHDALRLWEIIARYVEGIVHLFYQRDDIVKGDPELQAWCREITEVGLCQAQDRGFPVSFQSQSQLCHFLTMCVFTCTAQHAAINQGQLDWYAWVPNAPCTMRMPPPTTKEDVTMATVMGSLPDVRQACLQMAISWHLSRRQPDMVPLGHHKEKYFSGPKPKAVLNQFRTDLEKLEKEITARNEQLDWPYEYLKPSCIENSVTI
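Purified human 12hLO at 150 nM in 25 mM Hepes, 0.01% Triton X-100, pH 7.0, preincubated 15 min at room temperature with compound. Reaction started with 40 uM arachidonic acid, 30 min at room temperature. Hydroperoxide measured by Fe-xylenol orange, 573/405 nm absorbance ratio.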
Each line names hits and unclear results; the compound was inactive in the other large screens. Unless noted, calls come from the whole dose curve; as a rule, active = well fitted curve in the direction sought with a large enough effect; inconclusive = small, poorly fitted or top-dose-only effect, or another doubt; inactive = no such curve, though single readings can be large; an effect the other way counts as inactive or inconclusive.

Cn1cc(C(=O)c2cccc(Cl)c2)cc1C#N	none
O=C(NCC1Cc2cc(F)cc(-c3cccnc3)c2O1)c1cnn(-c2ccccc2)c1 (stereo unspecified)	DT40 TDP1 CPT inconclusive, TDP1 cell noCPT inconclusive (no result: HT1080 IDH1KD tx, HT1080NT lethal, IL1B secr inh)
COC(=O)c1ccc2nc(-c3ccc(Cl)cc3)c(CC3CCCCC3)n2c1	DT40 TDP1 CPT 8.2µM, TDP1 cell noCPT 4.1µM
COc1ccc(-c2cc(C(=O)N(C)CC(=O)Nc3cccc(F)c3)c3ccccc3n2)cc1	DT40 TDP1 CPT 16µM, HT1080 IDH1KD tx inconclusive, TDP1 cell noCPT inconclusive, IL1B secr inh -56, 12-LOX inh inconclusive
COc1ccc(CNC(=O)c2[nH]c(C)c(C(C)=O)c2C)cc1	DT40 TDP1 CPT 9.2µM, TDP1 cell noCPT inconclusive, 12-LOX inh inconclusive
CN(CC(=O)Nc1ccccc1Br)C(=O)c1n[nH]c2ccccc12	HT1080NT lethal inconclusive
Clc1ccc(-c2cn3cc(Br)ccc3n2)cc1	none (no result: DT40 TDP1 CPT, HT1080 IDH1KD tx, HT1080NT lethal, TDP1 cell noCPT, IL1B secr inh)
COCCNc1nc(-c2cccc(OC)c2)nc2ccccc12	DT40 TDP1 CPT 18µM, TDP1 cell noCPT 6.5µM, 12-LOX inh inconclusive (no result: HT1080 IDH1KD tx, HT1080NT lethal, IL1B secr inh)
CCc1nc2c(OCCC3CCCCC3)cccn2c1N(C)C(=O)C1CC1	DT40 TDP1 CPT 18.4µM, HT1080 IDH1KD tx inconclusive, HT1080NT lethal inconclusive, TDP1 cell noCPT 13µM (no result: 12-LOX inh)
CCCCN(CC)S(=O)(=O)c1ccc(C(=O)Nc2nnc(COC)o2)cc1	DT40 TDP1 CPT inconclusive, HT1080 IDH1KD tx inconclusive, HT1080NT lethal inconclusive, TDP1 cell noCPT inconclusive (no result: 12-LOX inh)
COc1ccc(Br)cc1CN(C)CC(=O)Nc1cccc(S(=O)(=O)N2CCCC2)c1	DT40 TDP1 CPT 15µM, TDP1 cell noCPT 10µM, IL1B secr inh -52
O=[N+]([O-])c1cnc2ccc(Br)cc2c1N1CCN(CCO)CC1	none (no result: DT40 TDP1 CPT, HT1080 IDH1KD tx, HT1080NT lethal, TDP1 cell noCPT, IL1B secr inh)
Cc1cc([N+](=O)[O-])nn1CC(=O)NCCCN1CCOCC1	none
CCc1ccccc1N(C)S(=O)(=O)c1ccc(-c2cc(C)no2)s1	DT40 TDP1 CPT 2.06µM, HT1080 IDH1KD tx inconclusive, TDP1 cell noCPT 1.3µM
CC(C)(C)c1ccc(NC(=O)O[C@@H]2CO[C@H]3[C@@H]2OC[C@@H]3Nc2nccc(-c3cccc(F)c3)n2)cc1	none (no result: DT40 TDP1 CPT, HT1080 IDH1KD tx, HT1080NT lethal, TDP1 cell noCPT, IL1B secr inh)
CCCn1cc(S(=O)(=O)c2ccccc2)c(=O)c2cc(F)c(N3CCCCCC3)cc21	DT40 TDP1 CPT 26µM, TDP1 cell noCPT 18µM (no result: HT1080 IDH1KD tx, HT1080NT lethal, IL1B secr inh)
O=C(/C=N/NC(=O)c1ccc(Cl)cc1Cl)c1ccccc1	DT40 TDP1 CPT inconclusive, HT1080 IDH1KD tx inconclusive, TDP1 cell noCPT inconclusive, IL1B secr inh -77
COc1cccc(NC(=O)CCN2CCN(c3ccccc3F)CC2)c1	none
c1ccc(-c2ccc3c(c2)NCCN3)cc1	DT40 TDP1 CPT inconclusive, TDP1 cell noCPT inconclusive, IL1B secr inh -75.1, 12-LOX inh inconclusive
CC(=O)c1cccc(Nc2nc(-c3cccc(C)c3)nc3ccccc23)c1	DT40 TDP1 CPT 21µM, TDP1 cell noCPT 5.8µM, 12-LOX inh 6.3µM (no result: HT1080 IDH1KD tx, HT1080NT lethal, IL1B secr inh)
CC(C)Oc1nc(-c2ccccc2Cl)nc2ccccc12	DT40 TDP1 CPT inconclusive, HT1080 IDH1KD tx inconclusive, TDP1 cell noCPT 15µM
COCCNC(=O)C1c2ccccc2C(=O)N(C2CCCCC2)C12CCCCC2 (stereo unspecified)	none (no result: DT40 TDP1 CPT, HT1080 IDH1KD tx, HT1080NT lethal, TDP1 cell noCPT, IL1B secr inh)
CC(C)CCNC(=O)C1Cn2cccc2C(=O)N1CC(C)C (stereo unspecified)	none (no result: DT40 TDP1 CPT, HT1080 IDH1KD tx, HT1080NT lethal, TDP1 cell noCPT, IL1B secr inh)
COc1ccc(O)c(/C=N/NC(=O)c2ccc(CSc3nc(C)cc(C)n3)cc2)c1	DT40 TDP1 CPT 4.6µM, HT1080 IDH1KD tx inconclusive, HT1080NT lethal inconclusive, TDP1 cell noCPT 2.9µM
Cc1ccc2c(C)c(C(=O)O)oc2c1	none (no result: DT40 TDP1 CPT, HT1080 IDH1KD tx, HT1080NT lethal, TDP1 cell noCPT, IL1B secr inh)
COc1ccc(NC(=O)c2cnc3ccccn3c2=O)c(OC)c1	none
Cc1cnn(CC(=O)N2C[C@@H](COc3ccccc3)[C@H](C(N)=O)C2)c1	none (no result: DT40 TDP1 CPT, HT1080 IDH1KD tx, HT1080NT lethal, TDP1 cell noCPT, IL1B secr inh)
CCOc1ccc(NC(=O)CCCc2nc(-c3cccc(OC)c3)no2)cc1	DT40 TDP1 CPT inconclusive, TDP1 cell noCPT 21µM (no result: HT1080 IDH1KD tx, HT1080NT lethal, IL1B secr inh)
COc1ccc(CCNC(=O)c2csc(NC3CC3)n2)cc1	none (no result: DT40 TDP1 CPT, HT1080 IDH1KD tx, HT1080NT lethal, TDP1 cell noCPT, IL1B secr inh)
C=CCSc1cc(C)nc2c(-c3ccccc3)c(C)nn12	DT40 TDP1 CPT inconclusive, HT1080 IDH1KD tx inconclusive, HT1080NT lethal inconclusive, TDP1 cell noCPT inconclusive
